From PubChem BioAssay (EPA / NIEHS) come the findings set out here.

Molecules are shown by their SMILES. Records with an inconclusive call do not appear. Some structures have more than one record in an assay (separate samples or runs), and their calls can disagree. Activity calls are given as the source filed them. How the source made its calls, unless noted: active means hit-call score of the fitted dose curve at least 0.9, where 1 is the maximum; inconclusive means response in the unintended direction; inactive means score below 0.9.

Experiment [1] in a line: ATG_M_06_TRANS: Attagene TRANS-FACTORIAL HepG2 Assay for M06 Transcription Factor (Internal Marker) (AID 2282983).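 Further: reporter transcript level by RT-PCR then capillary electrophoresis fluorescence.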 The note with it: HepG2 Attagene TRANS M06 internal marker reporter. In outline: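 HepG2 cells transiently transfected with GAL4-UAS multiple reporter units, dosed 24 h. Reporter RNA reverse-transcribed, PCR-amplified, 6-FAM-labeled, HpaI-digested and quantified by capillary electrophoresis; this internal-marker signal fitted upward relative to DMSO.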

Experiment [2] addresses Transcriptional activator Myb (Homo sapiens) (UniProt P10242). The experiment can be described thus: ATG_Myb_CIS: Attagene CIS-FACTORIAL HepG2 Assay for human Myeloblastosis (Myb) Proto-Oncogene Transcription Factor (AID 2282986; active means hit-call score of the fitted dose curve at least 0.9, where 1 is the maximum; inactive means score below 0.9). To be noted: HepG2 Attagene CIS-FACTORIAL Myb reporter transcription; actives raise or lower the signal. In outline: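 Steps: transfect HepG2 with cis-regulated reporter units; dose with chemical for 24 h; isolate RNA, reverse-transcribe, PCR-amplify and FAM-label reporter sequences; digest with HpaI; resolve by capillary electrophoresis. Activity fitted in both directions relative to DMSO.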

Experiment [3] deals with Nuclear respiratory factor 1 (Homo sapiens) (UniProt Q16656). Briefly: ATG_NRF1_CIS: Attagene CIS-FACTORIAL HepG2 Assay for human Nuclear Respiratory Factor 1 (NRF1) Orphan Gene (AID 2282987; active means hit-call score of the fitted dose curve at least 0.9, where 1 is the maximum; inactive means score below 0.9). To be noted: HepG2 NRF1 cis-element reporter, Attagene multiplex; actives raise or lower the signal. In outline: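 Fluorescence intensity of labelled reporter cDNA fragments, resolved by capillary electrophoresis, served as readout for NRF1 cis-element activity. Transiently transfected HepG2 cells were dosed for 24 hours; activity in either direction was fitted against DMSO negative control.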

Experiment [4] addresses Oxysterols receptor LXR-beta (Homo sapiens) (UniProt P55055). Briefly: ATG_LXRb_TRANS: Attagene TRANS-FACTORIAL HepG2 Assay for human Liver X Receptor beta (LXRb) (AID 2282981). The note with it: HepG2 Attagene TRANS GAL4-LXRb reporter, mRNA. In outline:
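Transient transfection HepG2 (multiplexed RTUs, GAL4-UAS); NR-Gal4 chimera; 24 h exposure; RNA → RT-PCR → 6-FAM primer extension → HpaI → CE; increase vs DMSO.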

The nature of experiment [5]: ATG_M_32_TRANS: Attagene TRANS-FACTORIAL HepG2 Assay for M32 Transcription Factor (Internal Marker) (AID 2282984).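 Further: transcript level of a background control reporter unit measured by RT-PCR and capillary electrophoresis.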 The note with it: HepG2 Attagene TRANS M32 internal marker reporter. In outline: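 Measures reporter mRNA induction in human HepG2 liver cells after 24 h chemical treatment. Transcripts from transiently transfected GAL4-UAS reporter units are amplified, fluorescently labelled and sized by capillary electrophoresis; gain of signal relative to DMSO.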

Experiment [6] addresses Nuclear receptor subfamily 4 group A member 2 (Homo sapiens) (UniProt P43354). Briefly: ATG_NURR1_TRANS: Attagene TRANS-FACTORIAL HepG2 Assay for human Nuclear Receptor Related Protein 1 (NURR1) (AID 2282985). To be noted: HepG2 Attagene TRANS reporter, mRNA readout. In outline:
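Transient transfection of HepG2, human liver cells, with multiple GAL4-UAS reporter transcription units. Cells dosed 24 h, RNA isolated, reverse-transcribed, PCR-amplified, FAM-labelled, HpaI-digested, sized by capillary electrophoresis. DMSO served as negative control.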

For experiment [7], the target named is Hepatocyte nuclear factor 4-alpha (Homo sapiens) (UniProt P41235). Briefly: ATG_HNF4a_TRANS: Attagene TRANS-FACTORIAL HepG2 Assay for human Hepatocyte Nuclear Factor 4 alpha (HNF4a) (AID 2282982). To be noted: HepG2 HNF4a transactivation reporter, mRNA readout. In outline: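 Readout is fluorescent reporter-transcript fragments resolved by capillary electrophoresis after RT-PCR from HepG2 cells dosed for 24 h. Cells carried transfected GAL4-UAS reporter constructs measuring exogenous NR-GAL4 chimera activity; DMSO served as baseline.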
Sequence of Hepatocyte nuclear factor 4-alpha (Homo sapiens) (P41235 whole entry, looked up, the tested form may be a part): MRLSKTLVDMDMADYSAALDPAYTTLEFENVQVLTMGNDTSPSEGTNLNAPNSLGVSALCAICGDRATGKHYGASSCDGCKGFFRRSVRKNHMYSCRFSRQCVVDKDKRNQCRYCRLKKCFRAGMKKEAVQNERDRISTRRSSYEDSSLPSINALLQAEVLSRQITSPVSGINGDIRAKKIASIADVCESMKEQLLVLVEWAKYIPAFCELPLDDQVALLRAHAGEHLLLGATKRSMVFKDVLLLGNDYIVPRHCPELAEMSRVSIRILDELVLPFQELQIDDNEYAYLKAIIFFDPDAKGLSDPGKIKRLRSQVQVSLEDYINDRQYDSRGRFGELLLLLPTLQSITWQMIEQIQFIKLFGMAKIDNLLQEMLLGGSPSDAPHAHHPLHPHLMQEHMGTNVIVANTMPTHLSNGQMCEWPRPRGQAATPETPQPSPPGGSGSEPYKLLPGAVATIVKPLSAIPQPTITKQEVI

Sequence of Transcriptional activator Myb (Homo sapiens) (P10242 whole entry, looked up): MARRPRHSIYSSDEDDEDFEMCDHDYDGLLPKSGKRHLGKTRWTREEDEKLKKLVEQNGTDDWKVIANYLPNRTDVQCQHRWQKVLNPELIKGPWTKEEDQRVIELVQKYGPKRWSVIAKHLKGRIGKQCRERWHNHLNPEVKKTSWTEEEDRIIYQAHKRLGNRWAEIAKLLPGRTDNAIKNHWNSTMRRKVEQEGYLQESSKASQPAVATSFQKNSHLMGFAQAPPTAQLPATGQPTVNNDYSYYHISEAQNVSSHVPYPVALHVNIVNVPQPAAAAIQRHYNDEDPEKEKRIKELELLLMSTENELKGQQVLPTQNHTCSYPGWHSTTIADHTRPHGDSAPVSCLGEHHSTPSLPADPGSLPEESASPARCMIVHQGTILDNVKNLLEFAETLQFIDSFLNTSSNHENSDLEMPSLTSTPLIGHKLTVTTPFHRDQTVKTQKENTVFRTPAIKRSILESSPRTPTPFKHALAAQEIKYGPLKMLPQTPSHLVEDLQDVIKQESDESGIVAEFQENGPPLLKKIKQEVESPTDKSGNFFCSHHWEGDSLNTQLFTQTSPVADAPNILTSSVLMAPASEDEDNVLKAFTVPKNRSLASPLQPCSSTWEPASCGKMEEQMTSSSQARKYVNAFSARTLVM
Sequence of Nuclear receptor subfamily 4 group A member 2 (Homo sapiens) (P43354 whole entry, looked up, the tested form may be a part): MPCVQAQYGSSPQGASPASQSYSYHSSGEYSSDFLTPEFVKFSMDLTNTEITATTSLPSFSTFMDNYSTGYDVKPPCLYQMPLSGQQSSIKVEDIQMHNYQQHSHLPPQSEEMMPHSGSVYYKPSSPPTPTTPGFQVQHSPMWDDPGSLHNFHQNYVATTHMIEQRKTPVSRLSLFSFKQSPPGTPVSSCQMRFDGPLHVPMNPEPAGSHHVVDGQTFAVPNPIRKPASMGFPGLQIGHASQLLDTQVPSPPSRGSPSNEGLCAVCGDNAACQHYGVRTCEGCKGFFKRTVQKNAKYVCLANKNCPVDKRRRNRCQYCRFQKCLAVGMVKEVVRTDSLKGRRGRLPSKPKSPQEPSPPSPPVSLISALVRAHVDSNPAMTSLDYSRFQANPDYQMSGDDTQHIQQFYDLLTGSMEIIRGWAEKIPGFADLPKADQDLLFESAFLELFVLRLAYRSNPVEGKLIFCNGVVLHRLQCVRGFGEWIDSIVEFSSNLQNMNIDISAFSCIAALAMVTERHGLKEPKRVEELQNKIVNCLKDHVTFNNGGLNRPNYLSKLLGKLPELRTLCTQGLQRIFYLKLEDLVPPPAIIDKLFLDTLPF
Sequence of Nuclear respiratory factor 1 (Homo sapiens) (Q16656 whole entry, looked up, the tested form may be a part): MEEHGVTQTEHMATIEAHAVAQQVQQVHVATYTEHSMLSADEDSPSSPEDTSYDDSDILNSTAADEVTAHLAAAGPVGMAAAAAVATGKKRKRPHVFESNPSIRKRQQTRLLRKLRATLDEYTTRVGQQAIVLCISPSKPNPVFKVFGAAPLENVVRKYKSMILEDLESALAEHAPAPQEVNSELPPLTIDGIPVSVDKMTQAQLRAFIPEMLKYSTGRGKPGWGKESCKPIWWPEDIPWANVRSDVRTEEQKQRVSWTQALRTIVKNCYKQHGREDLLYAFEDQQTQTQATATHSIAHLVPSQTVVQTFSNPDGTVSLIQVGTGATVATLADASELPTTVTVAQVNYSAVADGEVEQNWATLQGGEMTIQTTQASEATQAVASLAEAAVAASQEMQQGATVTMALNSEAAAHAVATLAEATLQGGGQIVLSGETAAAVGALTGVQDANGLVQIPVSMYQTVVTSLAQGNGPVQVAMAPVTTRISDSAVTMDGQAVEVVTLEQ
Sequence of Oxysterols receptor LXR-beta (Homo sapiens) (P55055 whole entry, looked up, the tested form may be a part): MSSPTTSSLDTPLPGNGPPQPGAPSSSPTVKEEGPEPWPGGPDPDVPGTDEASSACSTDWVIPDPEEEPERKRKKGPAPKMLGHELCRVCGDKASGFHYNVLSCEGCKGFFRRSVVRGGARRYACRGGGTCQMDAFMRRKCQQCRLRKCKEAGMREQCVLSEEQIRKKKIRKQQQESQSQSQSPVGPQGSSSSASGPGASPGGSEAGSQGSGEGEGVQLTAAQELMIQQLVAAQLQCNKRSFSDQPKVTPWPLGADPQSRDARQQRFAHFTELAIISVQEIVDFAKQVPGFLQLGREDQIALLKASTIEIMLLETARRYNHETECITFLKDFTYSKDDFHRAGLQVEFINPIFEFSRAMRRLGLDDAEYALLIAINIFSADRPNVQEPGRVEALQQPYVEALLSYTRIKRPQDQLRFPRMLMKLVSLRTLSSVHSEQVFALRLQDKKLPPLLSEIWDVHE

On to `N=C(N)c1ccc(OCCCCCOc2ccc(C(=N)N)cc2)cc1`, for which the molecule was called inactive in experiment [1], in experiment [2] and in experiment [3].

Regarding `CC(C)C=O`, the molecule was called inactive in experiment [4], in experiment [5], in experiment [6], in experiment [2] and in experiment [3].

For the molecule `CC(=O)Nc1ccc(O)cc1`, the outcome in experiment [1], in experiment [5] and in experiment [2] was inactive.

As for `c1cc[nH]c1`, the molecule was called inactive in experiment [1], in experiment [2] and in experiment [3].

In the case of `CCOC=C(C(=O)OCC)C(=O)OCC`, the outcome in experiment [4], in experiment [1], in experiment [5], in experiment [2] and in experiment [3] was inactive.

Take `CC(C)c1c(C(=O)Nc2ccccc2)c(-c2ccccc2)c(-c2ccc(F)cc2)n1CC[C@@H](O)C[C@@H](O)CC(=O)O`: the outcome in experiment [1], in experiment [5] and in experiment [2] was inactive.

Turning to `CN(C)CCOC(c1ccccc1)c1ccccc1`, the molecule was classed as inactive in experiment [4], in experiment [1] and in experiment [2].

On to `O=C(F)C(F)(F)C(F)(F)C(F)(F)C(=O)F`, for which the call in experiment [7], in experiment [1], in experiment [5], in experiment [6], in experiment [2] and in experiment [3] was inactive.

Turning to `CCC(C)c1ccccc1O` (centres undefined), the outcome in experiment [1], in experiment [2] and in experiment [3] was inactive.

Turning to `COC(=O)C(F)(F)C(F)(F)C(F)(F)F`, the result in experiment [4], in experiment [1], in experiment [5], in experiment [2] and in experiment [3] was inactive.

As to `CCCCCCCCCC=CCC1CC(=O)OC1=O` (centres undefined), the outcome in experiment [1], in experiment [2] and in experiment [3] was inactive.

Turning to `O=c1cc(-c2ccccc2)oc2ccc3ccccc3c12`, the molecule was classed as inactive in experiment [4], in experiment [7], in experiment [6], in experiment [2] and in experiment [3].

`CCCCCCCCCCCCCCCC(=O)OC`: the result in experiment [4], in experiment [5], in experiment [2] and in experiment [3] was inactive.

Take `O=C1OC2(c3ccccc31)c1cc(I)c(O)c(I)c1Oc1c2cc(I)c(O)c1I`: the outcome in experiment [4], in experiment [1], in experiment [5], in experiment [6], in experiment [2] and in experiment [3] was inactive. Further, the AC50 (in general, the midpoint of the concentration-response curve, whichever way the signal moves) in experiment [6] is 25.4 µM (active).

Take `CCCCCCCCCCCCCCC`: the outcome in experiment [4], in experiment [2] and in experiment [3] was inactive.

Take `C=CC(=O)OCC(CO)(COCC(COC(=O)C=C)(COC(=O)C=C)COC(=O)C=C)COC(=O)C=C`: the result in experiment [7], in experiment [1] and in experiment [5] was inactive. In addition, the figures for the AC50 in experiment [2] and in experiment [3] were 7.52 µM (active) and 14.9 µM (active), respectively.

Regarding `COc1cc([N+](=O)[O-])ccc1N`, the result in experiment [4], in experiment [2] and in experiment [3] was inactive.

As to `CC1=CC(=O)c2ccccc2C1=O`, the outcome in experiment [4], in experiment [7], in experiment [6], in experiment [2] and in experiment [3] was inactive.

As to `Cn1sccc1=O`, the result in experiment [5] and in experiment [2] was inactive. In addition, the AC50 in experiment [3] was 170 µM (active).

As for `Oc1cc2ccccc2cc1O`, the molecule was called inactive in experiment [6], in experiment [2] and in experiment [3].

As for `CCC(=O)O`, the molecule was classed as inactive in experiment [7], in experiment [1], in experiment [6], in experiment [2] and in experiment [3].

Take `CS(=O)(=O)c1ccc([C@@H](CC2CCCC2)C(=O)Nc2cnccn2)cc1Cl`: the outcome in experiment [4], in experiment [1], in experiment [5] and in experiment [2] was inactive.

Consider `Clc1ccc2c(Cl)ccnc2c1`, for which the molecule was classed as inactive in experiment [7], in experiment [1], in experiment [5], in experiment [2] and in experiment [3].

As for `COC(=O)C(F)(F)C(F)(F)C(F)(F)C(F)(F)C(F)(F)F`, the outcome in experiment [7], in experiment [1], in experiment [5], in experiment [6], in experiment [2] and in experiment [3] was inactive.

Take `O=C(CCCN1CCC(O)(c2ccc(Cl)cc2)CC1)c1ccc(F)cc1`: in experiment [2], the call was inactive.

As for `NCCN`, the molecule was called inactive in experiment [5], in experiment [2] and in experiment [3].

With `CCOC=O`, the outcome in experiment [7], in experiment [1], in experiment [2] and in experiment [3] was inactive.

Consider `CCCCCCCCCCCC`, for which the outcome in experiment [4], in experiment [1], in experiment [5], in experiment [6], in experiment [2] and in experiment [3] was inactive.

`CCCCCCCCCCCC(=O)NCCCN(C)C`: the molecule was classed as inactive in experiment [2] and in experiment [3].

For `CCCCCCC(C)(C)C(=O)O`, the call in experiment [1], in experiment [5], in experiment [2] and in experiment [3] was inactive.

Regarding `CCCCC(CC)C(=O)OCCOCCOCCOCCOC(=O)C(CC)CCCC` (centres undefined), the molecule was classed as inactive in experiment [1], in experiment [6], in experiment [2] and in experiment [3].
